Measured values: PubChem BioAssay (NCATS)
Several values for one entry are separate records, joined by “and”; a condition that tells them apart may be missing. Equal entries are not always repeated. Inconclusive results are not listed. Entries that show only a call come without a potency. Activity calls are given as the source filed them. Unless noted, the call rests on the fitted dose curve; in most records, active means well fitted curve in the direction sought with a large enough effect; inconclusive means small, poorly fitted or top-dose-only effect, or another doubt; inactive means no such curve, though single readings can be large; an effect the other way counts as inactive or inconclusive.

Columns and labels:
[1] = Cell Viability - Jurkat (AID 426;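 active means dose-dependent loss of cell ATP signal giving a full or clear fitted curve, ranked by lower potency value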;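 further: potency means the concentration at half of the fitted maximal effect; cells exposed to compound for 40 hours at 37 °C before ATP read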); settings: qHTS
Method in brief: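 Cytotoxicity taken as drop in cellular ATP (CellTiter-Glo luminescence, 20 min room temperature) after 40 hr, 37C treatment of 5000 Jurkat Clone E6-1 cells per well; concentration-response fitted with Hill equation for AC50.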

[2] = Cell Viability - SH-SY5Y (AID 544); settings: SH-SY5Y neuroblastoma cell viability; viability change, negative = cytotoxic: at 92.2 µM (top of the series);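 further: cells exposed to compound for 40 hours; nearly all actives have a fitted effect of over 55% in size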
Method in brief: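 Cytotoxicity measured via ATP-dependent luciferase luminescence (CellTiter-Glo) following 40 h, 37 °C exposure of 1500 SH-SY5Y cells per well. Concentration-response data were fitted with the standard Hill equation to give AC50.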

[3] = Cell Viability - LYMP1-002 - Assay at 16 hr (AID 948); settings: LYMP1-002 lymphoblastoid cell viability; series mostly up to 92.2 µM
Method in brief: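 LYMP1-002 human lymphoblastoid cells, 2500/well, were treated with compounds for 16 hr at 37 C in complete medium. Viability was read as intracellular ATP by CellTiter-Glo luminescence, and AC50 was derived from a Hill fit to concentration-response data.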

[4] = MultiTox-Fluor Cytotoxicity Assay - LYMP1-002 - Dead Cells (AID 960); settings: LYMP1-002 lymphoblastoid cells, dead-cell protease fluorescence; series mostly up to 46.1 µM; further: nearly all actives have a fitted effect of over 60% in size; further: potency means the concentration at half of the fitted maximal effect
Method in brief: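 Dead-cell fluorescence (Ex/Em 485/520) after 16 h compound exposure at 37 C of LYMP1-002 lymphoblastoid cells in complete medium; AC50 by Hill equation, with data scaled between DMSO and 15 uM tetraoctylammonium bromide.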

[5] = MultiTox-Fluor Cytotoxicity Assay - LYMP1-003 - Live Cells (AID 962); settings: LYMP1-003 lymphoblastoid cells, MultiTox-Fluor live-cell protease fluorescence; series mostly up to 92.2 µM;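 further: cells exposed to compound for 16 hours at 37 °C; cytotoxic hits lower the live-cell protease signal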
Method in brief: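 Live-cell protease activity (GF-AFC substrate, 405/510 nm, 60 min at room temperature) after 16 h, 37 C compound exposure of human lymphoblastoid LYMP1-003 cells; concentration-response fitted to the Hill equation for AC50.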

[6] = Cell Viability - LYMP1-003 - Assay at 40 hr (AID 964); settings: LYMP1-003 lymphoblastoid viability; series mostly up to 92.2 µM; further: nearly all actives have a fitted effect of over 60% in size; further: potency means the concentration at half of the fitted maximal effect
Method in brief: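 Viability is taken as cellular ATP, read by CellTiter-Glo luminescence after 40 h of compound exposure at 37 C. Cells: human lymphoblastoid line LYMP1-003 at 2500/well; AC50 values derived by Hill-equation fitting of concentration-response data.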

[7] = Cell Viability - LYMP2-011 (AID 969); settings: LYMP2-011 lymphoblastoid cells viability; series mostly up to 92.2 µM; further: nearly all actives have a fitted effect of over 60% in size; further: potency means the concentration at half of the fitted maximal effect
Method in brief: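 Cytotoxicity qHTS with ATP content as read-out: lymphoblastoid cells (2500/well) exposed to compound for 24 h at 37 C, then luciferase luminescence measured. Concentration-response data fitted with the standard Hill equation to give AC50.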

[8] = Cell Viability - LYMP2-015 (AID 971); settings: LYMP2-015 lymphoblastoid cell viability; series mostly up to 92.2 µM; further: nearly all actives have a fitted effect of over 55% in size; further: potency means the concentration at half of the fitted maximal effect
Method in brief: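 Cytotoxicity readout: decrease in intracellular ATP (CellTiter-Glo luminescence) in 2500 LYMP2-015 lymphoblastoid cells/well after 24 h compound exposure at 37 C. Concentration-response data fitted with the standard Hill equation to give AC50.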

[9] = Cell Viability - LYMP2-021 (AID 974); settings: LYMP2-021 lymphoblastoid cells viability; series mostly up to 92.2 µM; further: nearly all actives have a fitted effect of over 55% in size; further: potency means the concentration at half of the fitted maximal effect
Method in brief: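 AC50 values come from Hill-equation fits to CellTiter-Glo luminescence (ATP content), read after 24 hour compound exposure at 37 C of 2500 LYMP2-021 lymphoblastoid cells/well; tetraoctylammonium bromide as positive control.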

[10] = Cell Viability - LYMP2-023 (AID 975); settings: LYMP2-023 lymphoblastoid cell viability; series mostly up to 92.2 µM;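 further: cellular ATP measured by luciferase luminescence as viability proxy; nearly all actives have a fitted effect of over 55% in size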
Method in brief: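 Intracellular ATP, read by CellTiter-Glo luminescence, reports viability after 24 hr compound exposure at 37 C. 2500 lymphoblastoid cells/well (LYMP2-023) seeded 5 hr beforehand; Hill fits give AC50; positive control tetraoctylammonium bromide.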

[11] = Cell Viability - LYMP2-006 (AID 978); settings: LYMP2-006 lymphoblastoid cell viability, qHTS; series mostly up to 92.2 µM; further: nearly all actives have a fitted effect of over 60% in size; further: potency means the concentration at half of the fitted maximal effect
Method in brief: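 Human lymphoblastoid cells (LYMP2-006), 2500/well in complete medium, were treated with compound for 24 hr at 37 C. Cellular ATP was read by CellTiter-Glo luminescence after 30 min, and AC50 values came from Hill-equation fits of concentration-response data.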

[12] = Cell Viability - LYMP2-008 (AID 980); settings: LYMP2-008 lymphoblastoid cell viability, qHTS; series mostly up to 92.2 µM; further: nearly all actives have a fitted effect of over 60% in size
Method in brief: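 Cytotoxicity determined from ATP-dependent luciferase luminescence (CellTiter-Glo) following 24 h compound exposure of human lymphoblastoid LYMP2-008 cells at 37 C. Concentration-response data fitted to the Hill equation to give AC50.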

[13] = Cell Viability - LYMP2-012 (AID 982); settings: LYMP2-012 lymphoblastoid cell viability qHTS; series mostly up to 92.2 µM
[14] = Cell Viability - LYMP2-018 (AID 985); settings: LYMP2-018 lymphoblastoid cells, viability (qHTS); series mostly up to 92.2 µM; further: nearly all actives have a fitted effect of over 50% in size; further: potency means the concentration at half of the fitted maximal effect
Method in brief: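 Viability read as CellTiter-Glo luminescence (cellular ATP) after 24 hr compound exposure at 37 C of 2500 LYMP2-018 lymphoblastoid cells/well, pre-plated 5 hr. Hill-equation modelling gave AC50.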

[15] = target: Glucocorticoid receptor (Homo sapiens) (UniProt P04150); experiment: qHTS assay for small molecule agonists of glucocorticoid receptor signaling (AID 588532; active means well fitted curve in the direction sought with a large enough effect in the signal ratio, with a control signal flat; the % refers to the signal ratio); settings: HeLa MMTV-bla, beta-lactamase ratio, agonist, 18 h; stronger effect = higher value; percent of dexamethasone control, DMSO zero
Glucocorticoid receptor (Homo sapiens), sequence (P04150 whole entry, looked up): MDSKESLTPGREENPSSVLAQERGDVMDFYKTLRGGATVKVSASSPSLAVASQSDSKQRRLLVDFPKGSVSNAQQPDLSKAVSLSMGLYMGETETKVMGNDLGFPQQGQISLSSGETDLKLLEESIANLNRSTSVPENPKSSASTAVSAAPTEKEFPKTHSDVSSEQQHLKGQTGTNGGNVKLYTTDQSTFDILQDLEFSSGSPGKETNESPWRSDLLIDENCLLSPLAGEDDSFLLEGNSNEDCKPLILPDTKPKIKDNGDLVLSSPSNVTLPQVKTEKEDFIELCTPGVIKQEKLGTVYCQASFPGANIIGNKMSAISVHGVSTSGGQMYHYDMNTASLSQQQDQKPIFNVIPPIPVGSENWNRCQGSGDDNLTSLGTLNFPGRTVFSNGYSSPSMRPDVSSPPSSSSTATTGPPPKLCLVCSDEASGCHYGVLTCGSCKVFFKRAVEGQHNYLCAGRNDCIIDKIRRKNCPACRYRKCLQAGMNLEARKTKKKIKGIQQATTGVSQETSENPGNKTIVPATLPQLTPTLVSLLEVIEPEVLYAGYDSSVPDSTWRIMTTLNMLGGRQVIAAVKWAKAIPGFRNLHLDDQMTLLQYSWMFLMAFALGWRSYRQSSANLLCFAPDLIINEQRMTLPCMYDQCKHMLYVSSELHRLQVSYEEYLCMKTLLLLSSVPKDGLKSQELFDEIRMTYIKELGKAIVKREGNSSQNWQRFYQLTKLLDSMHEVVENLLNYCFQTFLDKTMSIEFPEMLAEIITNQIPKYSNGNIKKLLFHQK
Method in brief: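 MMTV-bla HeLa, beta-lactamase reporter; medium with 1% charcoal/dextran-stripped FBS; cpds up to 92 uM, 18 h, 37 C; CCF4 readout 460/530 nm; Hill fit → EC50, efficacy vs 0.1 uM dexamethasone = 100%.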

[16] = qHTS assay for small molecule agonists of retinoid X receptor alpha signaling (AID 588544); settings: HEK293T RXRa-UAS-bla, beta-lactamase reporter, 18 h; 530 nm emission
[17] = target: Thyroid hormone receptor beta (Homo sapiens) (UniProt P10828); experiment: qHTS assay for small molecule antagonists of thyroid hormone receptor beta signaling (AID 588547; active means well fitted inhibition curve with a large enough effect in the signal ratio, with a control signal flat, not every such curve was filed as active; the % refers to the signal ratio;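 further: cells stimulated with 0.4 nM T3 agonist during compound exposure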); settings: TR-UAS-bla HEK293, beta-lactamase ratio, antagonist mode, 18 h
Thyroid hormone receptor beta (Homo sapiens), sequence (P10828 whole entry, looked up): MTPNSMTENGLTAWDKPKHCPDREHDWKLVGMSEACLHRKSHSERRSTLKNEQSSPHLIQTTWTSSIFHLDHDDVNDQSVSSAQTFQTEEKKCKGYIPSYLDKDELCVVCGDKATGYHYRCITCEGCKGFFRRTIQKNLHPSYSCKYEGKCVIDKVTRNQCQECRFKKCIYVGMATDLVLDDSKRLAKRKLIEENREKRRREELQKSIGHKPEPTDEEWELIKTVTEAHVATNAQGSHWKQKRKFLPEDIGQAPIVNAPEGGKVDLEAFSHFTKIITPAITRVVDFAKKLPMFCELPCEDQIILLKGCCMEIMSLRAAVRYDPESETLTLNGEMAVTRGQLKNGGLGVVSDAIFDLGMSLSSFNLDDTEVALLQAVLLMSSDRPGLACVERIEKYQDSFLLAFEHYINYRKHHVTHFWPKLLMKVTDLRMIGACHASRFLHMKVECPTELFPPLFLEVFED
Method in brief: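 TR-UAS-bla GripTite HEK293 cells in 2% charcoal/dextran FBS medium were preincubated 4 h at 37 C, given compound (0.59 nM to 92 uM) plus 0.4 nM T3 (final) for 18 h, then CCF4 for 2 h at RT; Hill fit gave IC50.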

[18] = qHTS assay for small molecule agonists of the antioxidant response element (ARE) signaling pathway (AID 651741; active means well fitted activation curve with a large enough effect in the signal ratio; the % refers to the signal ratio; further: potency means the concentration at half of the fitted maximal effect); settings: HepG2 ARE-bla reporter, beta-lactamase FRET ratio, 16 h; series mostly up to 96 µM
Method in brief: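 Reporter: beta-lactamase under ARE, stably in HepG2. Exposure: 16 h, 37 C, compounds delivered in DMSO by pin tool after 5 h cell preincubation. Readout: FRET substrate fluorescence after 2 h at RT.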

[19] = target: Nuclear receptor ROR-gamma (Homo sapiens) (UniProt P51449); experiment: qHTS assay for small molecule antagonists of the retinoid-related orphan receptor gamma (ROR-gamma) signaling pathway (AID 651802); settings: ROR-gamma antagonist cell reporter assay; series mostly up to 92.2 µM; further: nearly all actives have a fitted effect of over 60% in size; further: potency means the concentration at half of the fitted maximal effect
Nuclear receptor ROR-gamma (Homo sapiens), sequence (P51449 whole entry, looked up): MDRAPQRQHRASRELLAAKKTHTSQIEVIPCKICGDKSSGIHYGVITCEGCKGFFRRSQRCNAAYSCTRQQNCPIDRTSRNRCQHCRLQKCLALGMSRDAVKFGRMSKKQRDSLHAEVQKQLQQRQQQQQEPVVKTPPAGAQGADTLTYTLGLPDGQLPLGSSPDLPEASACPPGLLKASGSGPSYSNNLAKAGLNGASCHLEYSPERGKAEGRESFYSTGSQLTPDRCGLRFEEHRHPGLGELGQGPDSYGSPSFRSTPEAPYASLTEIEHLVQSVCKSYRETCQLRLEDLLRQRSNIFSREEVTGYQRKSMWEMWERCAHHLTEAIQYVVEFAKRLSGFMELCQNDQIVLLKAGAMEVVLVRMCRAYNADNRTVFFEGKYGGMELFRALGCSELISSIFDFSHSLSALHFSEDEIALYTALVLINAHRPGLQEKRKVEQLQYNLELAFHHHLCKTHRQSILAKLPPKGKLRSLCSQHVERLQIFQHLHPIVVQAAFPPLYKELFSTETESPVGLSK
Method in brief: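 Luminescence (One-Glo, 30 min RT) measured 16 h after compound addition and doxycycline induction at 37C. Reporter: RORE-luciferase under TET-inducible ROR-gamma in CHO cells.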

[20] = target: Nuclear receptor subfamily 1 group I member 2 (Rattus norvegicus) (UniProt Q9R1A7); experiment: qHTS assay for small molecule activators of the rat pregnane X receptor (rPXR) signaling pathway (AID 651751; call rule not given here); settings: rPXR reporter cells, luciferase (One-Glo), 24 h
Nuclear receptor subfamily 1 group I member 2 (Rattus norvegicus), sequence (Q9R1A7 whole entry, looked up): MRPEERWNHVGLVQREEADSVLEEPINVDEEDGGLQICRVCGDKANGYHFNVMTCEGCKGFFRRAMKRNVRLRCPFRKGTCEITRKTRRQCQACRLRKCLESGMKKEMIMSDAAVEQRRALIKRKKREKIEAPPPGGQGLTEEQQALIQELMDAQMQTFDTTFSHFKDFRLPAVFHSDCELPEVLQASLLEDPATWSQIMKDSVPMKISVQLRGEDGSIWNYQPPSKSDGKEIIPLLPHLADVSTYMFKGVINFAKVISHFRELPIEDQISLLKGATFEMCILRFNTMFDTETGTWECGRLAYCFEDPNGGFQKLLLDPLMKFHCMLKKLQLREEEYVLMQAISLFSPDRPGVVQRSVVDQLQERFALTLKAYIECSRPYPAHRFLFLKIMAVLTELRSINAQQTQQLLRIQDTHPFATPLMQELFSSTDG

Compound | Potency [1] | Potency [2] | Potency [3] | Potency [4] | Potency [5] | Potency [6] | Potency [7] | Potency [8] | Potency [9] | Potency [10] | Potency [11] | Potency [12] | Potency [13] | Potency [14] | activation [15] | max response [16] | activity change % (negative = inhibition) [17] | Potency [18] | Potency [19] | max response [20]
ClC(Cl)=C(c1ccc(Cl)cc1)c1ccc(Cl)cc1 | > 92 µM (inactive) | inactive | inactive | inactive | inactive | inactive | inactive | inactive | inactive | inactive | inactive | inactive | inactive | inactive | 4.56% (inactive) and 6.94% (inactive) and 2.36% (inactive) | 8.46% | 0.649% (inactive) and 24.3% (inactive) and -8.25% (inactive) | 66.8 µM (active) | 37.6 µM (active) and 33.5 µM (active) | 1.57% (inactive) and 5.61% (inactive) and 0.401% (inactive)
CCNc1nc(Cl)nc(NC(C)C)n1 | > 92 µM (inactive) | inactive | inactive | inactive | inactive | inactive | inactive | inactive | inactive | inactive | inactive | inactive | inactive | inactive | -2.38% (inactive) and -6.25% (inactive) | 15.9% and 26.8% | -11.1% (inactive) and -4.42% (inactive) | inactive | inactive | 
C=CCc1ccc2c(c1)OCO2 | > 92 µM (inactive) | inactive | inactive | inactive | inactive | inactive | inactive | inactive | inactive | inactive | inactive | inactive | inactive | inactive |  | 1.6% | -3.5% (inactive) |  | inactive | 3.14% (inactive)
O=C(O)COc1ccc(Cl)cc1Cl | > 92 µM (inactive) | inactive | inactive | inactive | inactive | inactive | inactive | inactive | inactive | inactive | inactive | inactive | inactive | inactive | -2.35% (inactive) [middle of 4 runs] | 29.1% |  | 48.6 µM (active) |  | -0.13% (inactive) [middle of 4 runs]
CNC(=O)O/N=C/C(C)(C)SC | > 92 µM (inactive) | inactive | inactive | inactive | inactive | inactive | inactive | inactive |  | inactive | inactive | inactive | inactive | inactive | -4.75% (inactive) and -0.357% (inactive) and -10.4% (inactive) | -12.4% and 19.1% and 1.84% | -3.92% (inactive) and 16.1% (inactive) and 0.362% (inactive) | 27.3 µM (active) | inactive | 
C=CCc1ccc(OC)cc1 | > 92 µM (inactive) | inactive | inactive | inactive | inactive | inactive | inactive | inactive | inactive | inactive | inactive | inactive | inactive | inactive |  | -5.04% | -7.69% (inactive) | inactive | inactive | 0.607% (inactive)
C/C=C/c1ccc2c(c1)OCO2 | > 92 µM (inactive) | inactive | inactive | inactive | inactive | inactive | inactive | inactive | inactive | inactive | inactive | inactive | inactive | inactive |  | -11.2% |  |  | inactive | 0.551% (inactive)
ClC1=C(Cl)C2(Cl)C3C(Cl)C=CC3C1(Cl)C2(Cl)Cl (stereo not given) |  | inactive |  |  |  |  |  |  |  | inactive |  | inactive | inactive |  | 0.68% (inactive) |  | -18.9% (inactive) |  |  | -2.14% (inactive)
CCc1cccc(CC)c1N(COC)C(=O)CCl | 54 µM (active) |  | inactive | inactive | inactive |  |  | 50.1 µM (active) |  |  |  |  |  | 39.8 µM (active) | 0.967% (inactive) and -3.2% (inactive) | 19.2% | -17.8% (inactive) and -7.56% (inactive) | 13.3 µM (active) and 24.3 µM (active) |  | -3.94% (inactive) and -1.3% (inactive)
O=S1OCC2C(CO1)C1(Cl)C(Cl)=C(Cl)C2(Cl)C1(Cl)Cl (stereo not given) |  |  |  | 25.1 µM (active) |  | 39.8 µM (active) | inactive | inactive | inactive | inactive |  | inactive | inactive | inactive | 7.98% (inactive) | -15.4% | -1.54% (inactive) | 66.8 µM (active) | 21.1 µM (active) | 
ClC1=C(Cl)C2(Cl)C3C4C=CC(C4)C3C1(Cl)C2(Cl)Cl (stereo not given) |  | inactive |  |  |  |  |  |  | 63.1 µM (active) |  | 39.8 µM (active) |  |  |  | 16.6% (inactive) |  | -26.2% (inactive) | 66.8 µM (active) | 23.7 µM (active) | 5.53% (inactive)
CCOCN(C(=O)CCl)c1c(C)cccc1CC | 32 µM (active) |  | inactive |  | inactive | 50.1 µM (active) | 50.1 µM (active) |  | 50.1 µM (active) |  | 50.1 µM (active) |  |  |  | 5.28% (inactive) and 1.08% (inactive) |  |  | 7.5 µM (active) and 7.7 µM (active) | inactive | -4.5% (inactive) and -5.56% (inactive)
